Test results taken from a collection of fitness landscapes (doi:10.1016/j.celrep.2020.107928).
Whole data set: some 81,000 sequences, median “one-hybrid fitness for binding parS DNA” near -0.17, cut for the highest 2% near 0.51. What follows is part of a selection rich in the highest values, with near analogues and random picks from the rest.

B1: Caulobacter ParB omega fusion; a variant is named by its letters at X, in order, B8GW30 (parent)
chain: MESVVVGEPGMSEGRRGLGRGLSALLGEVDAAPAQAPGEQLGGSREAPIEILQRNPDQPRRTFREEDLEDLSNSIREKGVLQPILVRPSPDTAGEYQIVAGERAWRAAQRAGLKTVPIMVRELDDLAVLEIGIIENVQRADLNVLEEALSYKVLMEKFERTQENIAQTIGKSXSHVANXMRLLXLPDEVQSYLVSGELTAXHARAIAAAADPVALAKQIIEGGLSVRETEALARKAPNLSAGKSKGGRPPRVKDTDTQALESDLSSVLGLDVSIDHRGSTGTLTITYATLEQLDDLCNRLTRGI

Variants of: B1
Test: one-hybrid fitness for binding parS DNA (scaled: cognate 1, non-cognate 0); higher = stronger binding
Conditions: with parS DNA site
How it was run: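 Fitness here means the log change in variant-to-wild-type read ratio between plasmids sequenced before and after selection. That scale was set so cognate equals 1 and non-cognate equals 0. The selection was a bacterial one-hybrid screen of Caulobacter ParB libraries, four specificity codons randomised, in E. coli USO carrying a HIS3 reporter with the site 19 bp from the promoter, grown 48 hours at 37°C on M9-minus-histidine with 0.1 mM IPTG and 5 mM 3-AT.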

Row | Variant | one-hybrid fitness for binding parS DNA
1 | RKNT | 0.723
2 | RKCY | 0.369
3 | RKWT | 0.759
4 | RKST | 0.749
5 | RKSQ | ≤ 0.2
6 | RKCK | ≤ 0.2
7 | AHCT | ≤ 0.2
8 | SYTS | ≤ 0.2
9 | LAQL | ≤ 0.2
10 | LSDG | ≤ 0.2
11 | ISTA | ≤ 0.2
12 | MTHL | ≤ 0.2
13 | CYFG | ≤ 0.2
14 | RKYF | ≤ 0.2
15 | RKHT | 0.756
16 | RKYT | 0.868
17 | RKLH | 0.223
18 | RKPT | 0.412
19 | RKLT | 0.856
20 | RKYK | ≤ 0.2
21 | RKLN | 0.351
22 | RKIT | 0.675
23 | RKHP | ≤ 0.2

Row | Variant | one-hybrid fitness for binding parS DNA
24 | RKHH | ≤ 0.2
25 | RKIY | 0.352
26 | YKNL | ≤ 0.2
27 | VDMS | ≤ 0.2
28 | HRNI | ≤ 0.2
29 | NWKR | ≤ 0.2
30 | FKRH | ≤ 0.2
31 | TTLP | ≤ 0.2
32 | LGQS | ≤ 0.2
33 | DPGV | ≤ 0.2
34 | ITRV | ≤ 0.2
35 | WNTN | ≤ 0.2
36 | RKRQ | ≤ 0.2
37 | RKQH | ≤ 0.2
38 | RKGQ | ≤ 0.2
39 | RKRR | ≤ 0.2
40 | RKGM | 0.262
41 | RKDY | 0.38
42 | RKRT | 0.658
43 | RKQP | ≤ 0.2
44 | RKDT | 0.832
45 | RKDK | ≤ 0.2
46 | RKQT | 0.729

Row | Variant | one-hybrid fitness for binding parS DNA
47 | RKGT | 0.764
48 | TDGD | ≤ 0.2
49 | RCPL | ≤ 0.2
50 | WHLG | ≤ 0.2
51 | CRRN | ≤ 0.2
52 | ITGW | ≤ 0.2
53 | RLNC | 0.94
54 | RLNE | ≤ 0.2
55 | RLNK | ≤ 0.2
56 | RLDF | 0.229
57 | RLDC | 0.938
58 | RLDQ | ≤ 0.2
59 | TYDG | ≤ 0.2
60 | RNSM | 0.238
61 | RNRT | 0.786
62 | RNYT | 0.66
63 | RNWF | ≤ 0.2
64 | RNST | 0.746
65 | RNRR | ≤ 0.2
66 | RNPT | 0.307
67 | RNWY | 0.275
68 | RNSY | 0.399
69 | RNIT | 0.427

Row | Variant | one-hybrid fitness for binding parS DNA
70 | RNWT | 0.535
71 | RNRM | 0.345
72 | QFRW | ≤ 0.2
73 | LVVI | ≤ 0.2
74 | PETN | ≤ 0.2
75 | YEDL | ≤ 0.2
76 | KWKD | ≤ 0.2
77 | VTLP | ≤ 0.2
78 | HAAI | ≤ 0.2
79 | PKVP | ≤ 0.2
80 | RNLP | ≤ 0.2
81 | RNHD | ≤ 0.2
82 | RNLT | 0.683
83 | RNQM | 0.228
84 | RNGR | ≤ 0.2
85 | RNGT | 0.696
86 | RNHN | 0.346
87 | RNHT | 0.723
88 | RNQT | 0.74
89 | RNLH | ≤ 0.2
90 | RNGY | 0.306
91 | RNQR | ≤ 0.2
92 | QRGN | ≤ 0.2

Row | Variant | one-hybrid fitness for binding parS DNA
93 | GVHD | ≤ 0.2
94 | VTSQ | ≤ 0.2
95 | MGWS | ≤ 0.2
96 | QCRG | ≤ 0.2
97 | QHQC | ≤ 0.2
98 | LAPW | ≤ 0.2
99 | HMRI | ≤ 0.2
100 | VDML | ≤ 0.2
101 | HQSC | ≤ 0.2
102 | DSFI | ≤ 0.2
103 | LCFF | ≤ 0.2
104 | ETSR | ≤ 0.2
105 | RNCT | 0.612
106 | RNCQ | ≤ 0.2
107 | RNCM | ≤ 0.2
108 | QRCF | ≤ 0.2
109 | DGSS | ≤ 0.2
110 | YRDA | ≤ 0.2
111 | AKTQ | ≤ 0.2
112 | RRIQ | ≤ 0.2
113 | RRPC | 0.796
114 | RRIY | 0.332
115 | RRPM | 0.215

Row | Variant | one-hybrid fitness for binding parS DNA
116 | RRIC | 0.71
117 | SLCD | ≤ 0.2
118 | HGNW | ≤ 0.2
119 | EVCS | ≤ 0.2
120 | LNAY | ≤ 0.2
121 | AANM | ≤ 0.2
122 | ILWI | ≤ 0.2
123 | ALYC | ≤ 0.2
124 | RAFA | 0.624
125 | NAAA | ≤ 0.2
126 | RAAA | 0.592
127 | DAAA | ≤ 0.2
128 | NQKR | ≤ 0.2
129 | LMTS | ≤ 0.2
130 | GGWG | ≤ 0.2
131 | HSNS | ≤ 0.2
132 | QTKP | ≤ 0.2
133 | RHAC | 0.933
134 | RHFR | ≤ 0.2
135 | RHFK | ≤ 0.2
136 | RHFC | 0.799
137 | RHAF | ≤ 0.2
138 | RHAR | ≤ 0.2

Row | Variant | one-hybrid fitness for binding parS DNA
139 | QLSE | ≤ 0.2
140 | TNGD | ≤ 0.2
141 | RMVA | 0.611
142 | RMKA | 0.735
143 | DMVA | ≤ 0.2
144 | EGMC | ≤ 0.2
145 | HPGG | ≤ 0.2
146 | CLLW | ≤ 0.2
147 | RPYT | ≤ 0.2
148 | RSNP | ≤ 0.2
149 | RSDT | 0.696
150 | RSNT | 0.911
151 | RSDM | ≤ 0.2
152 | RPDT | ≤ 0.2
153 | RDDT | ≤ 0.2
154 | RCYT | 0.963
155 | RSNN | 0.445
156 | RCDT | 0.813
157 | REDT | ≤ 0.2
158 | REYT | ≤ 0.2
